According to PubChem BioAssay:
Values joined by “and” are separate entries in the source; they are usually repeats but may differ in a detail not shown here. Equal values may be shown once. Active and inactive are the calls of the source.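 The calls were made as follows, unless noted: active = thallium flux through the channel raised or lowered by more than 3 SD from vehicle-only wells, actives on both sides; inactive = the rest.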

What was measured:
[1] = P. berghei load reduction in hepatocytes – cell-based, HepG2, luciferase luminescence, HepG2 viability, primary screen (AID 624349; in the data active = parasite load remaining mostly below about 12%, no sharp cut-off; inactive = mostly above about 10%;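 also: 100% = mean of DMSO negative control wells on the same plate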); conditions: P. berghei liver stage in HepG2, luciferase luminescence, concentration not given here; parasite load remaining: stronger effect = lower value; viability: measured here: HepG2 viability without parasites
[2] = signal quenchers or enhancers, Cy5 substrate/SSB – biochemical, NIH Clinical Collection, E. coli SSB, artefact control for HCV NS3 helicase inhibitor project (AID 743268; call rule not given here); conditions: Cy5-oligo bound E. coli SSB, fluorescence interference
[3] = test system: Hepatitis C virus NS3 helicase; assay: blockers of NS3h binding to DNA – biochemical, fluorescence polarization, NIH Clinical Collection, primary screen (AID 743270; call rule not given here); conditions: NS3 helicase binding to Cy5-dT15 DNA, stronger effect = higher value, concentration not given here
[4] = target: Single-stranded DNA-binding protein (Escherichia coli (strain K12)) (UniProt P0AGE0); assay: SSB-ssDNA binding inhibitors – biochemical, fluorescence polarization, NIH Clinical Collection, counter-screen for HCV NS3 helicase inhibitor project (AID 743271; in the data active = inhibition above about 28%); conditions: E. coli SSB-DNA binding, stronger effect = higher value, concentration not given here
[5] = compounds distorting NS3 helicase fluorescence signal – biochemical, NIH Clinical Collection, artefact control for HCV NS3 helicase inhibitor project (AID 743272; call rule not given here;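 also: HCV NS3 helicase with a Cy5 labelled single stranded DNA probe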); conditions: fluorescence interference counterscreen, HCV NS3 helicase assay; stronger effect = lower value
[6] = test system: Neuropilin-2 / VEGF-C interaction (human); assay: small molecules blocking Neuropilin-2/VEGF-C interaction – biochemical, microplate binding format, z-score (AID 743281; call rule not given here); conditions: microplate NRP2/VEGF-C binding assay; stronger effect = lower value
[7] = EMT-state selective cytotoxicity in co-culture – imaging, PC-3E GFP, TEM4-18 mCherry, primary screen (AID 1345086;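 active = compounds killing one labelled cell type while sparing the other, by normalised counts and ratio limits, not self-fluorescent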;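 also: cells exposed to compound for 72 h before imaging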;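 as to red/green cell ratio (normalised): normalised mesenchymal count divided by normalised epithelial count so high means epithelial killing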); conditions: PC-3E GFP / TEM4-18 mCherry co-culture, imaging cell counts, at 1 µM
[8] = viability loss with induced miR-34 in A549 – imaging, A549 dox-inducible miR-34, nuclei and caspase counts, primary screen (AID 1347080;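 active = compounds whose cell count with miR-34 switched on is under 0.7 times the count with it off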); conditions: A549 miR-34 inducible, Hoechst nuclei count, 48 h
[9] = galactose survival enhancers in mitochondrial complex I cybrids – cell-based, galactose medium, ATP luminescence, primary screen (AID 1645843;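 active = z-score of at least 1.8 in each of two replicates, scored against plate mean and spread of sample wells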;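 also: positive z means more ATP and so rescue of galactose-driven cybrid death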); conditions: complex I mutant cybrid cells, 72 h, stronger effect = higher value
F380Y = assay: BK channel mutant inhibitors and activators – cell-based, U2OS BacMam, thallium flux, beta subunits, selectivity assay, profiling panel (AID 1259406); conditions: U2OS BacMam BK variants, at 30 µM;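 also: initial slope of Thallos dye fluorescence rise after thallium is added; log ratio against the mean of 0.3% DMSO vehicle wells on the same plate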
F380Y/beta2Delta = assay: as above; conditions: U2OS BacMam BK variants, at 30 µM
[10] = target: Calcium-activated potassium channel subunit alpha-1 (Homo sapiens) + Leucine-rich repeat-containing protein 26 (Homo sapiens) (UniProt Q12791+Q2I0M4); assay: as above; conditions: U2OS BacMam BK variants, F380Y/Slo1WT/gamma1, at 30 µM
R275C = assay: as above; conditions: U2OS BacMam BK variants, at 30 µM
R275C/beta1 = assay: as above; conditions: U2OS BacMam BK variants, at 30 µM
R275C/beta2Delta = assay: as above; conditions: U2OS BacMam BK variants, at 30 µM
F380Y/beta1 = assay: as above; conditions: U2OS BacMam BK variants, at 30 µM
F380Y/beta4 = assay: as above; conditions: U2OS BacMam BK variants, at 30 µM
R275C/beta4 = assay: as above; conditions: U2OS BacMam BK variants, at 30 µM
R275C/Slo1WT/beta2 = assay: as above; conditions: U2OS BacMam BK variants, at 30 µM
[11] = modulation of C. elegans fzo-1 (AID 1259413; call rule not given here;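 also: fzo-1 mutant C. elegans worms in liquid wells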); conditions: C. elegans fzo-1 modulator screen, mean read-out; stronger effect = higher value
[12] = stronger effect = lower value, cell number ratio, induced over uninduced
[13] = measured here: relative caspase fold change +Dox/-Dox
[14] = measured here: total cells with miR-34 induction, stronger effect = lower value
[15] = measured here: total cells without miR-34 induction

Chain of Calcium-activated potassium channel subunit alpha-1 (Homo sapiens) + Leucine-rich repeat-containing protein 26 (Homo sapiens) (Q2I0M4 whole entry, looked up, one chain of several): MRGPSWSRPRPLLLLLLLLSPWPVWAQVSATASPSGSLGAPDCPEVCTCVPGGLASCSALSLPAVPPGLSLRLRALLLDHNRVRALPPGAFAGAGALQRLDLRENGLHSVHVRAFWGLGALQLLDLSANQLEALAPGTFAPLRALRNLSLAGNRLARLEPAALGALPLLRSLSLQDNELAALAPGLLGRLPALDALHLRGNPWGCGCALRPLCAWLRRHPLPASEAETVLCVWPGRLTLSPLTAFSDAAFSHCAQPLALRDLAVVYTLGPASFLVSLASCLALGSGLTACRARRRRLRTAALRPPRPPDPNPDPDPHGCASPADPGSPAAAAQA

CN(C)CC/C=C1/c2ccccc2COc2ccccc21
active: log fold change Tl+ flux (F380Y) 0.124 | log fold change Tl+ flux (F380Y/beta2Delta) 0.0845
1.34: normalised cell number ([7]; measured here: epithelial PC-3E GFP cell survival)
1.4: normalised cell number ([7]; measured here: mesenchymal TEM4-18 mCherry cell survival)
8570 and 9810: cell count [8, 14]
73% and 104% and 60.2%: viability [1]
1.31 and 1.98: fold change [8, 13]
9460 and 10600: cell count [8, 15]
inactive: parasite load remaining [1] 72.1% and 22.2% and 49.1% | fluorescence ratio [2] 0.97 | inhibition [3] -1.98% | inhibition [4] -0.1% | fluorescence ratio [5] 0.93 | z-score [6] -0.308 | red/green cell ratio (normalised) ([7]; actives lie on both sides, counts scaled to control wells, 1 = unselective) 1.04 | fold change [8, 12] 0.906 and 0.927 | z-score [9] -0.705 | log fold change Tl+ flux [10] 0.0355 | log fold change Tl+ flux (R275C) 0.0343 | log fold change Tl+ flux (R275C/beta1) 0.0624 | log fold change Tl+ flux (R275C/beta2Delta) 0.0478

Cc1cc(=O)oc2cc(NC(=O)C3CCC(=O)N3)ccc12 (stereo unspecified)
10900: cell count [8, 14]
136%: viability [1]
11400: cell count [8, 15]
1.59: fold change [8, 13]
inactive: parasite load remaining [1] 62.4% | fluorescence ratio [2] 0.96 | inhibition [3] 1.36% | inhibition [4] 11.7% | fluorescence ratio [5] 0.91 | fold change [8, 12] 0.953 | z-score [9] -0.335 | log fold change Tl+ flux (F380Y) -0.00455 | log fold change Tl+ flux (F380Y/beta1) -0.0136 | log fold change Tl+ flux (F380Y/beta2Delta) -0.0131 | log fold change Tl+ flux (F380Y/beta4) 0.0184 | log fold change Tl+ flux [10] -0.00524 | log fold change Tl+ flux (R275C) -0.000517 | log fold change Tl+ flux (R275C/beta1) 0.0432 | log fold change Tl+ flux (R275C/beta2Delta) -0.00476 | log fold change Tl+ flux (R275C/beta4) -0.0203 | log fold change Tl+ flux (R275C/Slo1WT/beta2) -0.0148

O=C1NC(=O)N(C2CC(O)C(CO)O2)CC1F (stereo unspecified)
inactive: mean signal [11] 241

CCN(CC)CCOc1ccc(C(=C(Cl)c2ccccc2)c2ccccc2)cc1
5020 and 7560: cell count [8, 14]
4620 and 8110: cell count [8, 15]
2.63 and 0.76: fold change [8, 13]
active: fluorescence ratio [2] 0.76 | log fold change Tl+ flux (F380Y/beta1) -0.533 | log fold change Tl+ flux (R275C/beta4) 0.493 | log fold change Tl+ flux (R275C/Slo1WT/beta2) -0.157
inactive: parasite load remaining [1] -4.11% | inhibition [3] -10.4% | inhibition [4] 0.29% | fluorescence ratio [5] 0.97 | fold change [8, 12] 1.09 and 0.932 | z-score [9] -1.52 | log fold change Tl+ flux (F380Y) 0.00267 | log fold change Tl+ flux (F380Y/beta2Delta) 0.0152 | log fold change Tl+ flux (F380Y/beta4) -0.059 | log fold change Tl+ flux (R275C) 0.0156 | log fold change Tl+ flux (R275C/beta1) 0.0697 | log fold change Tl+ flux (R275C/beta2Delta) -0.00533
3.72%: viability [1]

N[C@@H](C(=O)N[C@@H]1C(=O)N2C(C(=O)O)=C(CSc3cn[nH]n3)CS[C@H]12)c1ccc(O)cc1 (tested in a mixture with another compound)
72.4%: viability [1]
inactive: parasite load remaining [1] 100% | fluorescence ratio [2] 1.06 | fluorescence ratio [5] 1.01 | log fold change Tl+ flux (F380Y) 0.0279 | log fold change Tl+ flux (F380Y/beta1) -0.0559 | log fold change Tl+ flux (F380Y/beta2Delta) 0.00568 | log fold change Tl+ flux (F380Y/beta4) -0.0478 | log fold change Tl+ flux [10] 0.0418 | log fold change Tl+ flux (R275C) -0.0506 | log fold change Tl+ flux (R275C/beta1) 0.00628 | log fold change Tl+ flux (R275C/beta2Delta) 0.0029 | log fold change Tl+ flux (R275C/beta4) -0.00667 | log fold change Tl+ flux (R275C/Slo1WT/beta2) 0.00247
active: inhibition [3] 21.8% | inhibition [4] 56.1%

CO[C@H]1C=CO[C@@]2(C)Oc3c(C)c(O)c4c(O)c(c5c(nc6cc(C)ccn65)c4c3C2=O)NC(=O)C(C)=CC=C[C@H](C)[C@H](O)[C@@H](C)[C@@H](O)[C@@H](C)[C@H](OC(C)=O)[C@@H]1C
inactive: parasite load remaining [1] 97.9% | fluorescence ratio [2] 0.98 | inhibition [3] 1.19% | inhibition [4] 1.44% | fluorescence ratio [5] 1.01 | log fold change Tl+ flux (R275C/beta1) 0.0122 | log fold change Tl+ flux (R275C/beta2Delta) -0.0244 | log fold change Tl+ flux (R275C/beta4) -0.0127 | log fold change Tl+ flux (R275C/Slo1WT/beta2) -0.00936
active: log fold change Tl+ flux (F380Y) -0.487 | log fold change Tl+ flux (F380Y/beta1) -0.224 | log fold change Tl+ flux (F380Y/beta2Delta) -0.411 | log fold change Tl+ flux (F380Y/beta4) -0.508 | log fold change Tl+ flux [10] -0.124 | log fold change Tl+ flux (R275C) -0.242
78.8%: viability [1]

CC(=O)NCCCCCCNC(C)=O
inactive: parasite load remaining [1] 100% | fluorescence ratio [2] 1.01 | inhibition [3] -1.19% | inhibition [4] -3.18% | fluorescence ratio [5] 0.97 | z-score [6] -0.47 | mean signal [11] 268 | fold change [8, 12] 0.955 | z-score [9] 0.325 | log fold change Tl+ flux (F380Y) 0.015 | log fold change Tl+ flux (F380Y/beta2Delta) -0.0186 | log fold change Tl+ flux [10] 0.0164 | log fold change Tl+ flux (R275C) 0.0387 | log fold change Tl+ flux (R275C/beta1) 0.0269 | log fold change Tl+ flux (R275C/beta2Delta) -0.0786
66.5%: viability [1]
9770: cell count [8, 15]
9330: cell count [8, 14]
1.58: fold change [8, 13]

CCC(=O)OCC(=O)[C@@]1(OC(=O)CC)[C@@H](C)C[C@H]2[C@@H]3CCC4=CC(=O)C=CC4(C)[C@@]3(Cl)[C@@H](O)CC21C (stereo partly specified)
inactive: mean signal [11] 228

C=CC1=C(C(=O)O)N2C(=O)[C@@H](NC(=O)C(=NO)c3csc(N)n3)[C@H]2SC1
69.3%: viability [1]
active: inhibition [4] 96.5%
inactive: parasite load remaining [1] 50% | fluorescence ratio [2] 1 | inhibition [3] 11.1% | fluorescence ratio [5] 0.91 | log fold change Tl+ flux (F380Y) 0.0518 | log fold change Tl+ flux (F380Y/beta1) 0.00826 | log fold change Tl+ flux (F380Y/beta2Delta) 0.0258 | log fold change Tl+ flux (F380Y/beta4) 0.0162 | log fold change Tl+ flux [10] -0.00804 | log fold change Tl+ flux (R275C) -0.0491 | log fold change Tl+ flux (R275C/beta1) 0.0161 | log fold change Tl+ flux (R275C/beta2Delta) 0.037 | log fold change Tl+ flux (R275C/beta4) 0.0002 | log fold change Tl+ flux (R275C/Slo1WT/beta2) 0.0335
